Experimental data: publication PMC4336329 (PLoS ONE, 2015)
Hit rate of the full screen: of about 310,000 compounds, about 14,000 (4.5%) showed an effect of 50% or more. Effects have a minus sign here. The full list was thinned out, with strong results kept by preference.

These compounds were tested against human ether-à-go-go-related gene (hERG) potassium channel (human, UniProt Q12809) (assay: primary screen, population patch clamp on CHO cells stably expressing hERG; higher = less effect of the substance).
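Further: peak tail current of the secondary pulse compared with the same well before compound.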

Sequence of human ether-à-go-go-related gene (hERG) potassium channel (Q12809 whole entry, looked up): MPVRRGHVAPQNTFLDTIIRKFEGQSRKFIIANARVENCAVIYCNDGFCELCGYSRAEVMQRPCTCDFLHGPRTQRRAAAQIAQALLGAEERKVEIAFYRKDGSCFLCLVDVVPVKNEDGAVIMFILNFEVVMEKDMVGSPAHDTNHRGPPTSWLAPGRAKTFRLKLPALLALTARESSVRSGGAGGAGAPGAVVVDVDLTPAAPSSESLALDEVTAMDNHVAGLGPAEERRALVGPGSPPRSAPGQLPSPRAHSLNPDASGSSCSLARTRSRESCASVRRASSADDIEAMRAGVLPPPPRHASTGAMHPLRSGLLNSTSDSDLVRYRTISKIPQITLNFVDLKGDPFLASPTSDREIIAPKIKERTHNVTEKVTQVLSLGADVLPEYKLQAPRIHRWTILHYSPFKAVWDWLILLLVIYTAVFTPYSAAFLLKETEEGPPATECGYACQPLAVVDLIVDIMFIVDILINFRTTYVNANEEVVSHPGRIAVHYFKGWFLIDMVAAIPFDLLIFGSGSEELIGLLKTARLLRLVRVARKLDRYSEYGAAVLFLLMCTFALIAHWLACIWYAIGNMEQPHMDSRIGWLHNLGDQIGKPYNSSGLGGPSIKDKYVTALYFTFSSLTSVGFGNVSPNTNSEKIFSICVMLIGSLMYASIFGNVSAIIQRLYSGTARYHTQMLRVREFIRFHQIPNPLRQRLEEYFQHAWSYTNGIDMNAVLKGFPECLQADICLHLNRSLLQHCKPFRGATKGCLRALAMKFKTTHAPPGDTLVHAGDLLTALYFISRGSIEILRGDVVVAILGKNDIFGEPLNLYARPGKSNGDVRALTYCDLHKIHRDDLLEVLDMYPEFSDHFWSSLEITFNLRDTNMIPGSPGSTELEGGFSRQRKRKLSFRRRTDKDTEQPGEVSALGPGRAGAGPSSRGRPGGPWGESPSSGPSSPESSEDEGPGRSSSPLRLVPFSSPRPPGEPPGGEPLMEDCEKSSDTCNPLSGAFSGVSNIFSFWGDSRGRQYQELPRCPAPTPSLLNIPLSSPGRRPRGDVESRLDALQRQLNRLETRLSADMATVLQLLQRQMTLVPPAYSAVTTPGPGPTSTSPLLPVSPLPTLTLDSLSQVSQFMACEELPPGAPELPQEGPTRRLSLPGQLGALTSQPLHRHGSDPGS

Row | SMILES | hERG current change (%, negative = inhibition) at 10uM [%]
1 | O=C1NC(=Nc2ccccc2)S/C1=C/c1cccnc1 | 15.9
2 | CCCOc1ccc(N2C(=O)CC(NCC(=O)OCC)C2=O)cc1 (stereo not drawn) | 8.44
3 | CCN1C(=O)[C@@H]2[C@@H](c3ccc(-c4ccc5c(c4)OCO5)cc3)N3CCCC[C@@]3(C(=O)OC)[C@@H]2C1=O.O=C(O)C(F)(F)F | 21
4 | CC(C)C(NC(=O)/C=C/c1ccc(F)cc1)C(C)C | 16.1
5 | CCOc1ccc(-c2nnc(SCC(=O)N3CCOCC3)o2)cc1 | 2.8
6 | O=C(NCc1ccc2c(c1)OCO2)C1CCCN(C(=O)c2ccc(Cl)cc2)C1 (stereo not drawn) | -34.4
7 | Cc1cccc(NC(=S)Nc2c(C)n(C)n(-c3ccccc3)c2=O)c1C | -2.23
8 | CC(=O)NC1C(Oc2ccccc2C)OC2COC(c3ccco3)OC2C1O (stereo not drawn) | 3.59
9 | CCOC(=O)c1c(NC(=O)CSc2nnc(-c3ccccc3)o2)sc(C(C)=O)c1C | 5.01
10 | CN(C)CCCN(C(=O)c1ccc(C(=O)c2ccccc2)cc1)c1nc2ccc(F)cc2s1 | -74.9
11 | CN(C(=O)COC(=O)C12CC3CC(CC(C3)C1)C2)c1c(N)n(Cc2ccccc2)c(=O)[nH]c1=O | 7.54
12 | ON1C(c2ccc(Cl)cc2Cl)N(O)[C@H]2CCCC[C@H]21 (stereo partly drawn) | -1.85
13 | O=C(Cn1cccc1C(=O)c1ccccc1)NCCN1CCOCC1 | -2.26
14 | COc1ccc(S(=O)(=O)N2CC(=O)Nc3ccccc32)cc1 | -6.04
15 | O=C(c1cccc([N+](=O)[O-])c1)N1CCN(Cc2ccc3c(c2)OCO3)CC1 | -44.3
16 | CC1(C)Cc2c(sc3c2C(=O)N(c2ccccc2)C2=NCCCN23)CO1 | 3.7
17 | COc1ccc(C)cc1S(=O)(=O)NCC(c1ccco1)N1CCc2ccccc2C1 (stereo not drawn) | -62.8
18 | O=C(CN1CCN(S(=O)(=O)c2ccc(F)c(Cl)c2)CC1)N1CCNC1=O | -1.79
19 | O=C(c1ccccc1)C1CCN(CC(=O)N2CCN(c3ccccc3)CC2)CC1 | -14.9

Row | SMILES | hERG current change (%, negative = inhibition) at 10uM [%]
20 | CC1(C)CC(=O)c2cc(OCC(=O)NCCN3CCCc4ccccc43)ccc2O1 | -47.5
21 | CCn1cc(C(=O)O)c(=O)c2cc(Br)ccc21 | -46.7
22 | CN(C)c1ccc(/C=C2\CC3C4CC=C5CC(O)CCC5(C)C4CCC3(C)C2=O)cc1 (stereo not drawn) | 3.55
23 | O=Nc1ccc(NOC(=O)c2ccccc2)cc1 | 5.89
24 | CCOC(=O)C1(Cc2cccc(OC)c2)CCN(Cc2cccc3cnccc23)CC1 | -39.3
25 | COc1ccc2c(=O)cc(-c3cccnc3)oc2c1OC | 8.9
26 | CC(=O)c1c(C(C)=O)c(C)n(C2CCCCC2)c1C | 2.97
27 | CNc1oc(C)nc1S(=O)(=O)c1ccc(C)cc1 | 10.6
28 | O=C(Cc1ccc(S(=O)(=O)N2CCCC2)s1)N1CCN(c2ccc(F)cc2)CC1 | -56.2
29 | COc1ccc(Cl)cc1NC(=O)CCN1CCN(c2ccccc2C)CC1 | 6.79
30 | Cc1ccc2cc(CN(Cc3ccco3)S(=O)(=O)c3c(C)ccc4nsnc34)c(=O)[nH]c2c1 | 2.82
31 | Nc1nc(Cl)cc(Oc2ccc(Cl)cc2)n1 | 9.29
32 | COc1ccc(-c2cc3c(=O)n(CC(=O)NCCCN4CCN(Cc5ccccc5)CC4)ncn3n2)cc1 | -54.8
33 | Cc1ccc(-c2noc(CSc3nnc(-c4ccncc4)n3-c3ccc(C)cc3)n2)cc1 | -42.9
34 | O=C(NCCCN1CCN(c2cccc(Cl)c2)CC1)c1nc(-c2ccncc2)no1 | -63.2
35 | O=C(c1ccco1)N1CCN(Cc2cc(=O)c(OCc3ccccc3)co2)CC1 | -25.5
36 | N#Cc1ccc(N2CCN(C(=O)c3cccs3)CC2)c(F)c1 | -55.7
37 | CCN(CC(=O)Nc1c(F)cccc1F)C(=O)C1CCCN(C(=O)c2ccc(Cl)cc2)C1 (stereo not drawn) | -31.5
38 | CCC(C)(C)c1ccc(OCCCC[n+]2ccccc2)c(C(C)(C)CC)c1.[Br-] | -67.2

Row | SMILES | hERG current change (%, negative = inhibition) at 10uM [%]
39 | CC(COc1ccccc1Cc1ccccc1)N1CCCCC1.O=P(O)(O)O (stereo not drawn) | -70.1
40 | O=C(CSc1nc(=O)n2ccccc2n1)NCCc1ccccc1 | -1.36
41 | O=C(NC1CCCCCCC1)c1ccccc1O | -6.11
42 | CCC(C(=O)NCc1ccco1)n1nc(C)c2c(C)n(-c3ccc(C)cc3)nc2c1=O (stereo not drawn) | -58.9
43 | O=C(CSc1nccn(-c2ccc(Br)cc2)c1=O)NC1CCCC1 | 13.7
44 | CNC(=O)c1cc(S(=O)(=O)Nc2ccc3c(c2)OCO3)ccc1C | 4.42
45 | O=C(NC1CC2CCCC(C1)N2S(=O)(=O)c1ccccc1)C1CCCCC1 (stereo not drawn) | -2.61
46 | Cc1ccc(C(c2nnnn2CCc2ccccc2)N2CCSCC2)cc1 (stereo not drawn) | -13.5
47 | CCCCN1CCN=C1N(C)C | 12
48 | CCOc1ccc(N(CC(=O)Nc2nccs2)S(=O)(=O)c2c(C)noc2C)cc1 | -5.98
49 | CCN(CC(=O)NCc1ccc(Cl)cc1)C(=O)COc1cccc(Cl)c1 | -73.5
50 | CCN(Cc1nc(-c2ccc(OC)c(OC)c2)no1)C(=O)c1ccc2c(c1)OCO2 | 5.32
51 | CC(C)(C)NC(=O)C(c1ccc(O)cc1)N(C(=O)CCC(=O)Nc1ccccn1)c1ccc(F)cc1 (stereo not drawn) | 8.1
52 | CCOc1ccccc1N1CCN(C(=O)c2cc3cc(OC)ccc3[nH]2)CC1 | -3.66
53 | CCN1CCN(c2c(C(=O)c3ccc(OC)cc3)cnc3ccccc23)CC1 | -80.3
54 | Clc1cccc(-c2sc(Nc3ccccc3)n[n+]2-c2ccccc2)c1Cl.[Cl-] | 5.53
55 | CCN(CC)CCn1c2c(c(SCC(=O)Nc3nc4ccccc4s3)nc1=O)CCC2 | -58.3
56 | CCOc1ccc(NC(=O)CSc2nc3ccccc3c(=O)n2CCNC(C)=O)cc1 | -6.93
57 | CC(C)(C)NC(=O)COC(=O)c1ccc(Cl)cc1O | 18.8
